Results on 61 molecules are retold here after PubChem BioAssay AID504332 (National Center for Advancing Translational Sciences (NCATS), 2011).

SMILES strings stand for the structures. Out of some 350,000 compounds screened, about 31,000 (8.9%) were called active. Not shown: some 15% with an inconclusive outcome. The call rests on the fitted dose curve; in most records, active means well fitted inhibition curve with a large enough effect; inconclusive means small, poorly fitted or top-dose-only effect; inactive means no such curve, though single readings can be large or run the other way. Shown is part of a subset that was picked to be rich in actives. A call without a number means that no potency is given here.
Potency means the concentration at half of the fitted maximal effect.

This assay deals with Histone-lysine N-methyltransferase EHMT2 (Homo sapiens) (UniProt Q96KQ7). The assay is described as follows: qHTS Assay for Inhibitors of Histone Lysine Methyltransferase G9a. Further: nearly all actives have a fitted effect of over 75% in size. To be noted: G9a H3K9 monomethylation, AlphaScreen, 2 h; series mostly up to 59 µM. Put shortly: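 Compounds were preincubated with 20 nM G9a for 15 min, after which biotinylated H3K9 peptide (500 nM) and SAM (20 uM) started a 2 h room-temperature reaction. Monomethylated product was quantified by antibody-based AlphaScreen chemiluminescence.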
Sequence of Histone-lysine N-methyltransferase EHMT2 (Homo sapiens) (Q96KQ7 913-1193 limits assumed): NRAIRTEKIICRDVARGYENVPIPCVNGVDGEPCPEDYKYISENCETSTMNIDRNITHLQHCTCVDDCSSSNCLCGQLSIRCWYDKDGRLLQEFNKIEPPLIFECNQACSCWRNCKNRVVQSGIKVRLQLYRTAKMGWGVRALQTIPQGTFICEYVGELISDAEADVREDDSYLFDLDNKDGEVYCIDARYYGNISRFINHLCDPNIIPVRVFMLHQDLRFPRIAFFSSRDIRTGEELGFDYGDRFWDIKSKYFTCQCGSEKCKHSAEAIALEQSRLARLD
`Cc1cc(C)cc(NC(=O)N2CCCCCCC2)c1`: the Potency entry is “inactive”.

As for `CCNC(=S)N1CCN(CCN=CC2=C(O)CC(C)(C)CC2=O)CC1`, the Potency result was “inactive”. For `CS(=O)(=O)c1sc2nc(-c3ccccc3)cc(-c3ccccc3)c2c1N`, the Potency entry is “inactive”. In the case of `C=CCN(CC=C)CCOc1ccccc1[N+](=O)[O-]`, the Potency was 17.8 µM (active). On the same count and under the same terms, for `O=C(N/N=C/c1ccc2c(c1)OCO2)C(=O)N1CCCC1` the value was “inactive”. On the same count and under the same terms, to `Cc1cccc(N2C(=O)CC(SC(N)=Nc3ccccc3)C2=O)c1` (stereo unspecified) belongs “inactive”.

Consider `O=C(CCCn1c(SCC(=O)c2ccc(F)cc2)nc2ccccc2c1=O)NCc1ccco1`, for which the Potency result was “inactive”. For the molecule `N#Cc1c(C(F)(F)F)cc(-c2ccc(Cl)cc2)nc1SCC(=O)O`, the activity, negative = inhibition was -33.3% [at 102 µM] (inactive). With `CS(=O)(=O)N1CCN=C1SCc1ccc(F)cc1`, the Potency result is “inactive”. On the same count and under the same terms, to `CCN(CC)S(=O)(=O)c1ccc(N2CCOCC2)c(NC(=O)C2COc3ccccc3O2)c1` (stereo unspecified) belongs “inactive”. As to `CC(OC(=O)/C=C/c1ccccc1)C(=O)NC1CCCCC1C` (stereo unspecified), the activity, negative = inhibition was 27.1% [at 12.7 µM] (inactive). Regarding `O=C(O)C1C2C=CC(C2)C1C(=O)NCc1ccccc1` (stereo unspecified), the activity, negative = inhibition was 1.59% [at 2.33 µM] (inactive). For `O=C(Nc1sc2c(c1-c1nc3ccccc3[nH]1)CCCC2)C1CC1`, the Potency was 50.1 µM (active). As for `CCOc1cc(/C=C(\C#N)c2nc(-c3cccs3)c(NC(C)=O)s2)ccc1O`, the Potency entry is “inactive”. The same measure, in the same setting: to `COc1ccc(-c2cc(C(=O)NCCCN3CCOCC3)no2)cc1` belongs “inactive”; to `CS(=O)(=O)c1ccc(Cl)c(NC(=O)COC(=O)c2cccc(S(=O)(=O)N3CCCC3)c2)c1`, 56.2 µM (active).

For the molecule `CCOC(=O)c1ccc(NC2Nc3cc(C)nn3S2)cc1` (stereo unspecified), the Potency is 3.16 µM (active). Consider `COc1cc(C(=O)NCC(=O)N2CC=C(c3ccccc3)CC2)cc(OC)c1OC`, for which the Potency result was “inactive”. Same read-out and setting: for `COc1ccc(OCCn2ccnc2C)cc1` the value was 8.91 µM (active). On the same count and under the same terms, for `CC(C)=C1C2CCC1C1C(=O)N(NC(=O)c3ccco3)C(=O)C21` (stereo unspecified) the value was “inactive”; for `Cc1nnc(SCC(=O)Nc2cccc(N)c2)n1-c1ccccc1`, “inactive”. Still for that read-out and setting: to `NC(=O)c1cc(S(=O)(=O)NCCCc2ccco2)cs1` belongs “inactive”. Turning to `COc1ccc(-c2cn[nH]c2-c2ccc(OC)cc2)cc1`, the Potency entry is “inactive”. Still for that read-out and setting: for `Cc1cccc(N2CCN(C(=O)c3cccc(N4C(=O)C5C6C=CC(C6)C5C4=O)c3)CC2)c1C` (stereo unspecified) the value was “inactive”. Take `CC(=O)c1ccc(NC(=O)C2CCCN2S(=O)(=O)c2cccs2)cc1` (stereo unspecified): the Potency result is “inactive”.

As to `Cc1ccsc1/C=C1\SC(N2CCOCC2)=NC1=O`, the activity, negative = inhibition is 12.5% [at 12.7 µM] (inactive). Still for that read-out and setting: to `COc1cccc(N(CC(=O)NC2CCCC2)C(=O)Cn2nnc(-c3ccc(C)o3)n2)c1` belongs -17.4% [at 102 µM] (inactive).

On to `Cc1ccc(CNC(=O)CCc2c(C)nc3c(c(C)nn3-c3ccccc3)c2C)cc1`, for which the Potency entry is “inactive”. On the same count and under the same terms, to `Cc1ccc(CNC(=O)CCNS(=O)(=O)c2ccc3c(c2)oc(=O)n3C)cc1` belongs “inactive”.

As to `CC(C)c1nnc(NC(=O)COC(=O)/C=C/c2ccc([N+](=O)[O-])cc2)s1`, the Potency entry was “inactive”.

`C=CCn1c(SCc2ccccc2)nc2c1c(=O)[nH]c(=O)n2C`: the Potency is 31.6 µM (active). Turning to `CCN1C(=O)[C@H]2[C@@H](c3ccc(C)cc3)N3C(=O)N(c4cccc(Br)c4)C(=O)[C@@]3(CC)[C@H]2C1=O`, the activity, negative = inhibition was -0.448% [at 2.33 µM] (inactive). Regarding `CCCCN(CC(=O)Nc1cccc(S(=O)(=O)N2CCCC2)c1)Cc1nc2ccccc2c(=O)[nH]1`, the Potency was 7.94 µM (active). Still for that read-out and setting: for `Cc1cccc(-n2c(SCC(N)=O)nc3c(oc4ccccc43)c2=O)c1` the value was “inactive”; for `CN1CCN(C2(CNC(=O)COc3ccc(C(C)(C)C)cc3)CCCCC2)CC1`, “inactive”; for `COc1ccccc1Nc1ncc(C(C)=O)c(C)n1`, “inactive”. Still for that read-out and setting: to `COc1cc(OC)c(N(C)C(=O)c2cc3c(=O)oc4ccccc4c3s2)cc1Cl` belongs “inactive”; to `Cc1cccc(NC(=O)C2CCN(S(=O)(=O)c3c(C)noc3/C=C/c3ccco3)CC2)c1`, “inactive”; to `CC(C)OC(=O)C(C#N)c1nc2ccccc2nc1N1CCN(Cc2ccccc2)CC1` (stereo unspecified), “inactive”. The same measure, in the same setting: for `CC(=O)N(Cc1cc(=O)[nH]c2ccccc12)c1ccc(C)cc1C` the value was 31.6 µM (active); for `O=C1Nc2cc(C(=O)N3CCN(c4ccc(F)cc4)CC3)ccc2NC1CSCc1cccc(F)c1` (stereo unspecified), 10 µM (active). As for `COc1ccccc1C(=O)NC(CCSC)C(=O)N1CCN(C(C)=O)CC1` (stereo unspecified), the activity, negative = inhibition was 8.08% [at 12.7 µM] (inactive). In the case of `CN1CCN(CCC(=O)N/N=C/C=C2\N(C)c3ccccc3C2(C)C)CC1`, the Potency is 31.6 µM (active). The same measure, in the same setting: for `Cc1cc([N+](=O)[O-])ccc1NC(=O)c1ccc(NC(=O)C(C)C)cc1` the value was “inactive”; for `Cc1ccc(S(=O)(=O)N(CC(=O)Nc2ccc(Cl)cc2Cl)c2ccccc2C)cc1`, “inactive”. Regarding `COC1=C(N2CCOCC2)C(=O)c2ccccc2C1=O`, the Potency is 3.55 µM (active). On the same count and under the same terms, to `COc1ccc(C)cc1-n1c(-c2ccc(C)cc2)cc2c1CC(C)(C)CC2=O` belongs “inactive”.

Consider `CCOC(=O)C1CCN(C(=O)COC(=O)C2CCN(S(=O)(=O)c3ccc4c(c3)OCCO4)CC2)CC1`, for which the Potency entry is “inactive”.

For `CCN1/C(=C\c2ccc3ccccc3[n+]2CC)Sc2cc(C)ccc21`, the Potency was 22.4 µM (active). On the same count and under the same terms, to `CNC(=O)CN1C(=O)c2cccnc2Sc2ccccc21` belongs “inactive”; to `Cc1cc2c(cc1S(=O)(=O)CCC(=O)Nc1ccc(OC(F)(F)F)cc1)OCC(=O)N2`, “inactive”.

Take `O=C(N/N=C/c1ccc(Cl)c(Cl)c1)c1ccc2nc[nH]c2c1`: the activity, negative = inhibition was -14% [at 102 µM] (inactive). Same read-out and setting: to `Cc1cccc(NC(=O)Nc2ccc(OCc3ccccc3)cc2)n1` belongs 8.02% [at 2.33 µM] (inactive). As to `COc1ccccc1-c1nc(C#N)c(N2CCC(C(N)=O)CC2)o1`, the activity, negative = inhibition is -5.97% [at 102 µM] (inactive). As to `CSc1nccc(NC(=O)c2ccc(C(C)(C)C)cc2)n1`, the activity, negative = inhibition is 15.8% [at 0.501 µM] (inactive).

Regarding `O=C(NCCc1ccc(C(F)(F)F)cc1)c1ccc2c(c1)OCO2`, the Potency entry is “inactive”. Same read-out and setting: for `Cc1ccnc(NS(=O)(=O)c2ccc(NC(=O)c3ccc(S(=O)(=O)N(C)C)cc3)cc2)n1` the value was “inactive”; for `Cc1cc(C)c2nc(-c3ccco3)cc(C(=O)O)c2c1`, 10 µM (active); for `COc1ccc2nc(N3CCN(C(=O)c4ccc([N+](=O)[O-])o4)CC3)sc2c1`, “inactive”. Still for that read-out and setting: for `Cc1ccc(NNC(=O)c2cccs2)cc1Cl` the value was 8.91 µM (active). Same read-out and setting: for `CCOc1ccc(CCNC(=O)c2c(C)oc3ncn(C)c(=O)c23)cc1` the value was “inactive”.
